Common to all, as to conditions: modulator concentration 10 µM
For assay [1], the system named is RAW-Dual (murine macrophage reporter line). The assay is described as follows: NF-kB reporter (SEAP) activity fold change vs agonist alone; higher = enhanced NF-kB activity. Put shortly: (§1)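 RAW-Dual murine macrophage reporter cells were seeded at 50 000 per well in 384-well plates and pre-incubated 1 hour at 37 °C with compound pin-transferred to 10 μM final. After 1 hour, a PRR agonist was added and cells incubated overnight. Supernatant NF-κB (SEAP, QUANTI-Blue, 620 nm absorbance) and IRF (Lucia luciferase, QUANTI-Luc, luminescence) signals were divided by the mean agonist-only control on the same plate to give fold change. Two replicate plates were averaged, with errors by propagation.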

Assay [2] has the same test system. The experiment in a line: IRF reporter (Lucia luciferase) activity fold change vs agonist alone; higher = enhanced IRF activity. In a few lines:
as §1

Assay [3] has the same test system. The assay is described as follows: viability score (confluency relative to resting cells, overnight) (fraction); higher = more viable, active = viable (0.7 or more). Put shortly:
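Overnight exposure to 10 μM final compound was carried out on RAW-Dual macrophages in 384-well plates. IncuCyte software generated two confluency masks over all wells imaged with IncuCyte. The viability score gives confluency in relation to resting cells. A compound met the cutoff if each mask exceeded 70% of resting cells.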

Setting [4] is: agonist: CpG ODN 1826 0.5 ug/mL.

± gives the standard deviation.

Take `Cc1ccc(-c2cc(-c3ccccc3)nc(NN=Cc3ccc(O)cc3)n2)cc1`: the NF-kB reporter in assay [1] (setting [4]) turned out to be 0.952 ± 0.12; in assay [1] (agonist: LPS 0.1 ug/mL), 1.3 ± 0.14; in assay [1] (agonist: MPLA […]), 1.7 ± 0.17. For the same compound, the IRF reporter in assay [2] (agonist: 3'3'-cGAMP 10 ug/mL) was determined as 0.228 ± 0.026; in assay [2] (agonist: LPS 0.1 ug/mL) it was 0.942 ± 0.12; in assay [2] (agonist: MPLA […]), 0.949 ± 0.12. Also, the viability score in assay [3] is 0.923 (active).
`CC(C)Oc1ccc(C(=O)NC2CCN(c3ncnc4c3CCCC4)CC2)cn1`: the NF-kB reporter in assay [1] (setting [4]) was 1.15 ± 0.086; in assay [1] (agonist: LPS 0.1 ug/mL), 1.14 ± 0.086; in assay [1] (agonist: MPLA […]), 0.985 ± 0.031. For the same compound, the IRF reporter stood at 0.939 ± 0.055 in assay [2] (agonist: 3'3'-cGAMP 10 ug/mL), 1.06 ± 0.083 in assay [2] (agonist: LPS 0.1 ug/mL) and 1.04 ± 0.11 in assay [2] (agonist: MPLA […]). The viability score in assay [3] is 0.997 (active).
For `Oc1c2c(nc3cc(-c4ccc(Cl)cc4)nn13)CCS2`, the NF-kB reporter in assay [1] (setting [4]) is 1.1 ± 0.09; in assay [1] (agonist: LPS 0.1 ug/mL), 0.945 ± 0.12; in assay [1] (agonist: MPLA […]), 0.973 ± 0.031. The IRF reporter in assay [2] (agonist: 3'3'-cGAMP 10 ug/mL) was determined as 0.976 ± 0.038; in assay [2] (agonist: LPS 0.1 ug/mL), 0.967 ± 0.047; in assay [2] (agonist: MPLA […]) it was 1.11 ± 0.14. Moreover, the viability score in assay [3] was 0.998 (active).
In the case of `CCc1c(C)c2ccc(OCC(C)=O)c(C)c2oc1=O`, the NF-kB reporter in assay [1] (setting [4]) worked out at 0.936 ± 0.21; in assay [1] (agonist: LPS 0.1 ug/mL), 0.984 ± 0.098; in assay [1] (agonist: MPLA […]), 0.938 ± 0.098. Besides, the IRF reporter in assay [2] (agonist: 3'3'-cGAMP 10 ug/mL) is 0.942 ± 0.068; in assay [2] (agonist: LPS 0.1 ug/mL), 1.27 ± 0.3; in assay [2] (agonist: MPLA […]), 1.2 ± 0.13. Besides, in assay [3], the viability score was 0.991 (active).
With `COC(=O)Nc1nc2cc(C(=O)c3cccs3)ccc2[nH]1` [Prestw-100], the NF-kB reporter in assay [1] (setting [4]) was 2.4 ± 0.14; in assay [1] (agonist: LPS 0.1 ug/mL), 1.31 ± 0.094; in assay [1] (agonist: MPLA […]) it was 1.98 ± 0.13. Further, the IRF reporter in assay [2] (agonist: 3'3'-cGAMP 10 ug/mL) was 0.101 ± 0.0035; in assay [2] (agonist: LPS 0.1 ug/mL) it was 1.86 ± 0.18; in assay [2] (agonist: MPLA […]), 2.05 ± 0.19. Further, the viability score in assay [3] is 0.715 (active).
For the compound `CC(C)CN(C[C@@H](O)[C@H](Cc1ccccc1)NC(=O)O[C@H]1CO[C@H]2OCC[C@H]21)S(=O)(=O)c1ccc(N)cc1`, the NF-kB reporter in assay [1] (setting [4]) was 1.74 ± 0.13; in assay [1] (agonist: LPS 0.1 ug/mL) it was 1.08 ± 0.054; in assay [1] (agonist: MPLA […]), 1.85 ± 0.069. The IRF reporter in assay [2] (agonist: 3'3'-cGAMP 10 ug/mL) stood at 0.916 ± 0.053; in assay [2] (agonist: LPS 0.1 ug/mL), 1.04 ± 0.071; in assay [2] (agonist: MPLA […]), 1.02 ± 0.1. Further, the viability score in assay [3] was 0.997 (active).
For `CC(C)(C)CC(=O)Nc1nc2ccc(S(C)(=O)=O)cc2s1`, the figures for the NF-kB reporter in assay [1] (setting [4]), in assay [1] (agonist: LPS 0.1 ug/mL) and in assay [1] (agonist: MPLA […]) were 0.987 ± 0.12, 1.19 ± 0.068 and 1.25 ± 0.12, respectively. Moreover, the IRF reporter is 0.787 ± 0.033 in assay [2] (agonist: 3'3'-cGAMP 10 ug/mL), 0.831 ± 0.11 in assay [2] (agonist: LPS 0.1 ug/mL) and 0.779 ± 0.23 in assay [2] (agonist: MPLA […]). The viability score in assay [3] was 0.948 (active).
With `O=C(O)c1coc(CNC(=O)c2cocc2C(=O)O)c1`, the NF-kB reporter in assay [1] (setting [4]) was found to be 1.04 ± 0.1; in assay [1] (agonist: LPS 0.1 ug/mL) it was 1.08 ± 0.08; in assay [1] (agonist: MPLA […]), 0.902 ± 0.054. In addition, the IRF reporter came to 0.996 ± 0.027 in assay [2] (agonist: 3'3'-cGAMP 10 ug/mL), 1.51 ± 0.21 in assay [2] (agonist: LPS 0.1 ug/mL) and 1.14 ± 0.072 in assay [2] (agonist: MPLA […]). In addition, the viability score in assay [3] was 1.01 (active).
For the compound `CCOC(=O)c1ccccc1NC(=O)CN(c1cc(C)ccc1OC)S(C)(=O)=O`, the values for the NF-kB reporter in assay [1] (setting [4]), in assay [1] (agonist: LPS 0.1 ug/mL) and in assay [1] (agonist: MPLA […]) were 1.05 ± 0.097, 1.03 ± 0.068 and 0.994 ± 0.047, respectively. The IRF reporter in assay [2] (agonist: 3'3'-cGAMP 10 ug/mL) was 1.01 ± 0.21; in assay [2] (agonist: LPS 0.1 ug/mL), 1.05 ± 0.11; in assay [2] (agonist: MPLA […]) it was 1 ± 0.2. Besides, the viability score in assay [3] is 1 (active).
Turning to `C=C1c2cccc(O)c2C(=O)C2=C(O)[C@]3(O)C(=O)C(C(N)=O)=C(O)[C@@H](N(C)C)[C@@H]3[C@@H](O)[C@H]12.Cl`, the figures for the NF-kB reporter in assay [1] (setting [4]), in assay [1] (agonist: LPS 0.1 ug/mL) and in assay [1] (agonist: MPLA […]) were 1.16 ± 0.29, 0.985 ± 0.064 and 0.952 ± 0.07, respectively. In addition, the IRF reporter in assay [2] (agonist: 3'3'-cGAMP 10 ug/mL) amounted to 0.914 ± 0.045; in assay [2] (agonist: LPS 0.1 ug/mL) it was 1.22 ± 0.23; in assay [2] (agonist: MPLA […]) it was 1.14 ± 0.13. Besides, in assay [3], the viability score is 0.962 (active).
For `Cc1ccc2c(c1)C1(c3ccccc3)Nc3ccc(C)cc3C1(c1ccccc1)N2` (stereo not drawn), the NF-kB reporter was determined as 0.878 ± 0.082 in assay [1] (setting [4]), 0.904 ± 0.078 in assay [1] (agonist: LPS 0.1 ug/mL) and 0.86 ± 0.085 in assay [1] (agonist: MPLA […]). Moreover, the IRF reporter in assay [2] (agonist: 3'3'-cGAMP 10 ug/mL) worked out at 0.864 ± 0.071; in assay [2] (agonist: LPS 0.1 ug/mL) it was 0.996 ± 0.14; in assay [2] (agonist: MPLA […]), 0.969 ± 0.19. In assay [3], the viability score is 1.02 (active).
For the compound `Cc1c(F)cc(C(=O)NC2CC2)cc1-c1ccc(C(=O)NCC(C)(C)C)cn1`, the NF-kB reporter in assay [1] (setting [4]) was 0.825 ± 0.21; in assay [1] (agonist: LPS 0.1 ug/mL), 0.994 ± 0.05; in assay [1] (agonist: MPLA […]), 1.01 ± 0.071. Further, the IRF reporter stood at 1.1 ± 0.043 in assay [2] (agonist: 3'3'-cGAMP 10 ug/mL), 0.808 ± 0.18 in assay [2] (agonist: LPS 0.1 ug/mL) and 0.932 ± 0.088 in assay [2] (agonist: MPLA […]). The viability score in assay [3] is 1 (active).
`O=C(Cn1nc(S(=O)(=O)c2cccc(F)c2)ccc1=O)N1CCc2ccccc2C1`: the values for the NF-kB reporter in assay [1] (setting [4]), in assay [1] (agonist: LPS 0.1 ug/mL) and in assay [1] (agonist: MPLA […]) were 1.03 ± 0.097, 1.07 ± 0.085 and 0.921 ± 0.053, respectively. Moreover, the IRF reporter came out at 1.02 ± 0.051 in assay [2] (agonist: 3'3'-cGAMP 10 ug/mL), 1.29 ± 0.1 in assay [2] (agonist: LPS 0.1 ug/mL) and 1.14 ± 0.21 in assay [2] (agonist: MPLA […]). In addition, the viability score in assay [3] was 1 (active).
Regarding `Cc1cnc(C(=O)O)c[n+]1[O-]`, the NF-kB reporter came to 1.09 ± 0.085 in assay [1] (setting [4]), 0.988 ± 0.074 in assay [1] (agonist: LPS 0.1 ug/mL) and 1.03 ± 0.026 in assay [1] (agonist: MPLA […]). Moreover, the IRF reporter is 0.962 ± 0.069 in assay [2] (agonist: 3'3'-cGAMP 10 ug/mL), 0.966 ± 0.048 in assay [2] (agonist: LPS 0.1 ug/mL) and 0.926 ± 0.11 in assay [2] (agonist: MPLA […]). Also, the viability score in assay [3] is 1 (active).

For the origin of these results see the supplement of paper PMC10646978.
